# Laboratory results reported in PubChem BioAssay AID1159506 (National Center for Advancing Translational Sciences (NCATS), 2015).
# The full ranking holds about 59,000 sequences; the median of the read-out is about -0.00055, and the lowest 2% start at about -2. The entries come from a sample that favours the lowest values as a whole.
# Test: Identification of proteins required for the processing of the EWS-FLI1 nascent transcript;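 also: robust z of luciferase light less the median z of siRNAs with the same seed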
# Settings: TC32 Ewing sarcoma NR0B1-luc vs CMV-luc (EWS-FLI1 target promoter against control promoter), 48 h; screened at 20 nM (by protocol)
# Procedure, shortened: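 Genome-wide siRNA screen (Ambion v4.1, three siRNAs per gene, 20 nM final, RNAiMax) in Ewing sarcoma TC32 cells carrying NR0B1-promoter or CMV-promoter luciferase; OneGlo luciferase read 48 h post-transfection. Data normalized, z-score-MAD transformed and seed-adjusted.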
row,Sequence,seed-corrected z-score
1,UGUUGACUCACUGUAGGCU against LOC729683,0.842
2,UUUCGUGUUGCCGUAUUUC against GEMIN5,0.131
3,UUCGACCCAAGGUUUGUGC against DBF4,0.865
4,UUCAGGAUCGCGGUUAUCA against OR4X2,0.269
5,UCACAAAACACUUUGCCGU against LIMD1,0.194
6,UUCACGGUCACAUUGCGCG against MAG,-0.22
7,UCAGUAUGAAGAGCAACAG against MCM2,-0.317
8,UGACAUAUGAGUUCGAUGG against ZCCHC17,0.589
9,UAUUCGUCAGCUCAAACUC against IQCH,-1.02
10,UCCUUCACAAACAUGUCCC against SDK1,0.154
11,UACGUACUCAUUCUUCAGG against CMC2,-0.986
12,UUCAUGUCCACGUUGACCA against PLCD3,-0.387
13,UUACUUAGAGGAGAUACCA against IGFBP7,-0.294
14,UGUAAAUUUGCACCGAUGG against RPTOR,-12.1
15,UAUGAUUAAGAAUGAAACC against OR6C1,0.426
16,UCCCGAAUAACCAUUGAGC against RFX3,-0.206
17,UUGGUUAUCCUCUAUACCC against MTERF3,0.193
18,AAAGGCGUAGAGGAGCUGG against TRIB3,-3.4
19,UUCCGUACAAAAUUGUGCA against ARAF,-0.24
20,UCCAGAAGCUGGAUGGUCC against GALE,-0.197
21,UCCUUGUCGACAACGAGUG against GAPVD1,-3.68
22,UCCCAUUCCACUGCUACUG against RBMX,-2.45

row,Sequence,seed-corrected z-score
1,UUUGAUACCUCCUUUACCC against HELB,0.388
2,UGAGUUUCGCGCUCUCUCC against SLC17A7,-2.93
3,AAUCUGAGAACAGACCGUG against MXD4,1.77
4,UCUGUGAAAAUCUUCCACG against ZNF174,0.076
5,UGAACAUAAAUUCCAGCUC against CLEC2L,0.442
6,UUCAUGUGAACUUACAGUU against UQCRHL,0.0588
7,UUGGUAUUAUAACAGAUCC against ELMOD1,-9
8,AAUCUUGUUAUGCUCAUGG against ZBTB47,-0.317
9,UCAGCUGCACUUUCAGUAG against GOLGA8J,-1.61
10,UGCUCUAUCUCUGUCAGGG against RORC,0.626
11,UGAAAUAUCUCCAGGAUCU against EFCAB12,0.249
12,UACACUUGAGUUGACGACC against LOC642335,0.105
13,UUGUUUACAAUUGAAACUC against RPS7,2.49
14,UAACUCAUCAACUUUAUCG against CHMP4B,-0.576
15,AUAUGAUUAGGUAGGUUUG against GDPD2,0.805
16,UCAUUGUUCAAGGUCAUUC against ABTB2,0.182
17,UUCCGCAGCAAUGAUAGGC against TMEM132D,-0.636
18,UUUUUAACAGAGGUCUCCA against RAB42P1,-0.18
19,AAAGCUGCGUCUUGUCUCG against LDLRAD2,-3.83
20,UCAUAGAAGAGGUCUGUCU against PHF5A,-2.2
21,UGAACUCCUUCAAUCCUGC against AHSP,0.888
22,UUCUUUACAGCAUGAGGGC against CCL25,0.424

row,Sequence,seed-corrected z-score
1,UAAUUCACUAACUUCAAGC against SLC37A3,0.139
2,AACGAUGAUAGAAUUUACG against CLEC16A,-2.32
3,AUUGCUCUGAAGUGAAUUC against LMO4,-0.726
4,UCUUUGCCUAGUGUGGUUU against TAF9,-0.576
5,UGUAUUUGAAGACUUUCCC against ZNF485,0.182
6,UUUGCUAUCUUGCUGAUGC against LINC00615,0.184
7,UACGUUUCUGAAGAAGGUG against FAM231D,1.63
8,UGCGUUUUUAAGCAUGUGC against RPL17,-2.46
9,AGCUGUAUCCAUUAGGGUG against NTSR2,0.216
10,UAUUGUAAGAAAACCCUUG against GNA13,1.07
11,UCAGCAUAUAGCAGGAUCC against NPR2,-0.565
12,UUUUCGGUAACUCUGCGUG against SPEN,-0.638
13,AUCUGCAUAAUGCACAUUC against SLC15A5,-2.92
14,UGUCUUCGAUGUUUCAUCG against DOK6,-2.6
15,ACUGGAUUAACAUCAUCUG against SDHAF4,-0.445
16,AUACUGGUUAGAAUCAGAC against EVI5,-0.0438
17,UAGUGAUAGAUACUGUUCC against HGF,-0.568
18,UAAUUGUCAGCUGAUUGUC against CDC6,-0.689
19,UGUGGUUCAACAAGAAGCU against CD177,-1.65
20,UGUGGGAAAGCAGGUAUCU against ZNF815P,-1.11
21,UCUGAUGACUGUUUACAGC against ZNF180,0.161
22,UUUGUAAUCAUACGGACAG against ZFAND5,0.868

row,Sequence,seed-corrected z-score
1,UACUCGACCUUCUUUCACC against PPP3CB,0.354
2,UGUGCAUGCACAGAGAAGC against NFE4,-1.58
3,AAAGGACUGAUGUCUAACC against DHX15,0.0405
4,AAACUCAAAAUCCCGUUGC against ZC3H10,0.108
5,UGGUCUUAAAAUUAGAGUG against CALR3,-2.01
6,UAAUUGACCUGUACGCUCG against GATM,0.156
7,UUGGGUACCUCAGUCCACA against SNRPD2,-2.98
8,AUCGCUAAGACGGUGAUCC against EIF4ENIF1,-0.0436
9,AAGCAUAAAAGGUUCCUGU against IRF4,0.397
10,AUCUUUCGAACUACAAUUG against PSME4,1.14
11,AAUCUAUAACUCUUUGACC against MKKS,-0.508
12,UUUUAGUCUACGAAGAUCC against ANKIB1,-0.435
13,AAACUUAUAGAACUCACUG against CCDC148,-0.143
14,UUCCGGUACAAGAUAUUCC against QRSL1,0.059
15,UGUAGUAGAACUUCCUGGG against HS6ST1,-1.42
16,UUUUGGUCGUCGUUCUUCU against COMP,-2.12
17,UCUUUGAGCAGCUUCCAGC against SOX4,-5.6
18,UUGAAUUCAUUGCAUGUCC against CTSZ,0.0627
19,UAUGUAACUUUGAUGAGAG against CEACAM22P,0.0194
